Several values for one entry are separate records, joined by “and”; a condition that tells them apart may be missing. Equal values may be shown once. The whole screen tested about 5,500 compounds, of which about 2,000 (36%) were called active. About 18% were inconclusive and are not listed. Rule as the data show it: active = normalized growth mostly below about 0.91 (no sharp cut-off); inconclusive = no clear call, values can overlap the other calls; inactive = mostly above about 0.92. The list shows a part of the results.
Test: chemical genetic growth profiling, strain panel (AID 1159580);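 also: tested at 20 µM; growth read once vehicle control cultures reached saturation at 30 °C; 1 = growth at the plate median or of vehicle wells; lower values mean less growth of the strain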
Conditions: S. cerevisiae deletion strains, growth OD

Measured: normalized growth

CC1CCC2(OC1)OC1CC3C4CC[C@H]5C[C@@H](O)CC[C@]5(C)C4CC(=O)[C@]3(C)C1C2C (stereo partly specified)
inactive: locus YAL013W, strain DEP1, hits give low values 1.01 | locus YAL021C, strain ccr4, hits give low values 0.997 | locus YAL026C, strain drs2, hits give low values 1.03 | locus YAL030W, strain snc1, hits give low values 1.01 | locus YBL061C, strain skt5, hits give low values 1.02 | locus YBR009C, strain hhf1, hits give low values 0.983 | locus YBR021W, strain FUR4, hits give low values 0.991 | locus YBR023C, strain chs3, hits give low values 1.02 | locus YBR171W, strain sec66, hits give low values 1.02 | locus YBR229C, strain ROT2, hits give low values 1.01 | locus YBR231C, strain swc5, hits give low values 0.996 | locus YBR279W, strain paf1, hits give low values 1.01 | locus YCL011C, strain gbp2, hits give low values 1.04 | locus YCL016C, strain dcc1, hits give low values 1.01 | locus YCL029C, strain bik1, hits give low values 0.973 | locus YCL061C, strain MRC1, hits give low values 1.02 | locus YCL069W, strain vba3, hits give low values 1.02 | locus YCR088W, strain abp1, hits give low values 1.03 | locus YDL005C, strain med2, hits give low values 1.01 | locus YDL035C, strain GPR1, hits give low values 1.01 | locus YDL040C, strain nat1, hits give low values 1.01 | locus YDL074C, strain BRE1, hits give low values 0.974 | locus YDL101C, strain DUN1, hits give low values 1.01 | locus YDL134C, strain PPH21, hits give low values 1.01 | locus YDL185W, strain tfp1, hits give low values 0.981 | locus YDL192W, strain arf1, hits give low values 0.992 | locus YDR001C, strain nth1, hits give low values 1.01 | locus YDR069C, strain doa4, hits give low values 1 | locus YDR101C, strain arx1, hits give low values 0.974 | locus YDR137W, strain rgp1, hits give low values 1.02 | locus YDR150W, strain NUM1, hits give low values 1.01 | locus YDR159W, strain sac3, hits give low values 0.962 | locus YDR162C, strain NBP2, hits give low values 1.01 | locus YDR195W, strain ref2 1.04 | locus YDR297W, strain sur2, hits give low values 0.995 | locus YDR318W, strain mcm21, hits give low values 0.975 | locus YDR334W, strain swr1, hits give low values 1.01 | locus YDR335W, strain msn5, hits give low values 1.02 | locus YDR388W, hits give low values 0.982 | locus YDR392W, strain spt3, hits give low values 0.866 | locus YDR502C, strain sam2, hits give low values 0.98 | locus YEL003W, strain gim4, hits give low values 0.999 | locus YEL037C, strain rad23, hits give low values 1.02 | locus YEL061C, strain CIN8 (second series), hits give low values 1.01 | locus YEL061C, strain CIN8, hits give low values 1.01 | locus YER015W, strain faa2, hits give low values 1 | locus YER016W, strain bim1, hits give low values 1.01 | locus YER110C, hits give low values 0.978 | locus YER111C, strain swi4, hits give low values 1.01 | locus YER155C, strain BEM2 (second series), hits give low values 0.97 | locus YER155C, strain BEM2, hits give low values 1.01 | locus YER167W, strain BCK2, hits give low values 1.01 | locus YFR010W, strain ubp6, hits give low values 0.997 | locus YGL078C, strain dbp3, hits give low values 0.982 | locus YGL086W, strain mad1, hits give low values 0.998 | locus YGL167C, strain pmr1, hits give low values 1.01 | locus YGL173C, strain kem1, hits give low values 0.992 | locus YGL227W, strain vid30, hits give low values 1.02 | locus YGL240W, strain doc1, hits give low values 1 | locus YGL248W, strain PDE1, hits give low values 1.02 | locus YGL253W, strain hxk2, hits give low values 1.01 | locus YGR078C, strain PAC10, hits give low values 0.989 | locus YGR135W, strain pre9, hits give low values 0.987 | locus YGR229C, strain SMI1, hits give low values 1 | locus YGR252W, strain gcn5, hits give low values 0.992 | locus YHR013C, strain ard1, hits give low values 1.02 | locus YHR027C, strain rpn1, hits give low values 1.02 | locus YHR030C, strain SLT2, hits give low values 1.01 and 0.963 | locus YHR079C, strain IRE1 (second series), hits give low values 0.988 | locus YHR079C, strain IRE1, hits give low values 0.962 | locus YHR094C, strain hxt1, hits give low values 0.991 | locus YHR129C, strain ARP1, hits give low values 1 | locus YHR142W, strain chs7, hits give low values 1.03 | locus YHR200W, strain rpn10, hits give low values 0.987 | locus YIL066C, strain RNR3, hits give low values 1.01 | locus YIL073C, strain SPO22, hits give low values 0.983 | locus YIL125W, strain kgd1, hits give low values 0.989 | locus YIR030C, strain dcg1, hits give low values 0.984 | locus YJL092W, strain hpr5, hits give low values 1.01 | locus YJL095W, strain BCK1 (second series), hits give low values 1.01 | locus YJL095W, strain BCK1, hits give low values 1 and 0.964 | locus YJL115W, strain asf1, hits give low values 1.03 | locus YJL129C, strain trk1, hits give low values 1.04 | locus YJL134W, strain LCB3, hits give low values 1.01 | locus YJL154C, strain vps35, hits give low values 1.03 | locus YJL164C, strain tpk1, hits give low values 0.989 | locus YJL166W, strain qcr8, hits give low values 1 | locus YJL168C, strain set2, hits give low values 0.986 | locus YJL187C, strain SWE1 (second series), hits give low values 0.997 | locus YJR043C, strain POL32, hits give low values 1 | locus YJR066W, strain TOR1, hits give low values 0.927

Reference: PubChem BioAssay AID1159580 (chemical genetic matrix, 2015)
